# Bioassay records as filed in PubChem BioAssay.
# E-sel TNF inh: E-selectin induction blockers in HUVEC – imaging, immunofluorescence, high content, primary screen; inhibition, % at 2 µM; actives 0.71% (n = 120,000); HUVEC TNFa-induced E-selectin immunofluorescence;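 active = inhibition above the batch mean plus 3 SD, and confirmed as a hit on visual image review, cut at about 43% in these data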;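 also: 0% = TNF-stimulated DMSO wells and 100% = unstimulated control wells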
# F-actin modifier: modifiers of F-actin cytoskeleton organization, primary screen, imaging, HUVEC, phalloidin staining, high-content imaging; inhibition, % at 2 µM; actives 0.18% (n = 91,000); HUVEC TNFa F-actin phalloidin imaging;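 active = inhibition above the batch mean plus 3 SD and confirmed as a hit by visual image inspection, cut at about 30% in these data, passing the limit was not always enough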
# HUVEC tox TNFa: cytotoxicity in TNFa-stimulated HUVEC, primary screen, cytotoxicity control for VCAM1 expression modulator project, imaging, Hoechst nuclei count; actives 0.17% (n = 93,000); HUVEC TNFalpha-stimulated, Hoechst cell count; cell count reduction, % at 2 µM;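 active = cell count reduction exceeding the screen mean by over 5 SD, scaled to untreated wells per plate, cut at about 78% in these data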;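 also: cells counted after 24 h of TNF alpha exposure following the 1 h pretreatment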
# VCAM1 TNFa inh: inhibitors of TNFa-induced VCAM1 expression, primary screen, imaging, HUVEC, TNFa stimulus, immunofluorescence. HUVEC TNFa-induced VCAM-1 immunofluorescence, high-content imaging. AID 802, 2007. inhibition, % at 2 µM. actives 0.48% (n = 95,000);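 active = inhibition above the batch mean plus 3 SD, with images confirmed as a hit by eye, cut at about 37% in these data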;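 also: 0% = TNF-stimulated DMSO wells and 100% = unstimulated control wells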
# * = called active by the depositor; ? = inconclusive; . = not tested or not shown. In the library only some 1.1% were active in any assay of this set; here they are far more common.
SMILES,E-sel TNF inh,F-actin modifier,HUVEC tox TNFa,VCAM1 TNFa inh
C=CCn1c(COc2cccc(C)c2C)nnc1SCC(=O)N1CCN(c2ccccc2)CC1,68.5*,.,.,.
CC1CCCN(c2nc3c(c(=O)[nH]c(=O)n3C)n2CCCc2ccccc2)C1 (configuration not stated),-51.7,.,.,.
Cc1cccc(C(=O)N/N=C/c2ccc(OC3CSC3)cc2)c1,-25.8,-2.9,-10.4,4.8
CCc1nc(SCc2cc(Cl)ccc2OC)n[nH]1,-7.8,-26.4,.,50.0
COC(=O)c1ccc(-n2nnnc2SCC(=O)N2CCCCC2)cc1,.,-14.3,100.0*,?
COc1ccc(NC(=O)C(=O)NCCN2CCN(C(=O)c3cccs3)CC2)cc1,21.3,-4.2,-3.3,12.0
CCN1CC=C2C(C#N)=C(N)C(C#N)(C#N)C(c3cc(Cl)ccc3Cl)C2C1 (configuration not stated),4.1,-19.4,-11.5,2.2
N#Cc1cc2c(nc1SCC(=O)N1CCCCC1)CCCC2,-5.9,6.7,19.4,52.4*
Cc1ccc2oc(=O)n(CCCOc3ccccc3)c2c1,67.5*,13.5,16.3,-11.4
O=C(NC1CC1)c1ccc(S(=O)(=O)NC2CCCCCC2)cc1,-14.3,30.3,-13.7,11.3
CN(C)S(=O)(=O)c1cccc(C(=O)N2CCN(Cc3ccccc3)CC2)c1,2.5,-10.7,-4.9,5.4
O=C(NCc1ccccc1)N1CCN(c2ccc(F)cc2)CC1,-47.5,6.0,-31.7,-6.5
COC(=O)c1ccccc1NC(=O)CC(NCc1ccccc1)C(=O)O (configuration not stated),-21.4,-9.6,.,-20.8
CCSc1cc(C2C(C(=O)OC)=C(C)NC3=C2C(=O)CCC3)c(C)o1 (configuration not stated),-16.1,2.9,-12.5,0.4
CN1CCN(C(c2ccc(F)cc2)c2nnnn2Cc2cccs2)CC1 (configuration not stated),56.6*,.,.,.
COCCN1CN(S(=O)(=O)c2ccccc2)c2nc3ccccc3nc21,63.2*,.,.,.
CCOc1cc(S(=O)(=O)NCc2ccccn2)ccc1Cl,8.4,-9.1,-3.4,4.2
c1nc(NCCN2CCOCC2)c2c3c(sc2n1)CCCCC3,.,9.3,-11.1,-13.7
O=C(O)c1ccc(-c2ccc(Cl)cc2Cl)o1,60.9*,-14.9,0.4,-17.7
N#Cc1cc2c(nc1SCC(=O)N1CCCCC1)CCCCC2,-27.6,-2.1,-17.8,6.6
Cc1ccc(C(c2sc3nc(C)nn3c2O)N2CC(C)OC(C)C2)cc1 (configuration not stated),-2.3,10.0,2.1,1.3
Cc1cc(OCC(=O)Nc2ccncc2)c(C)cc1Br,66.4*,15.4,-22.7,-3.1
CCc1ccc(C2C3=C(CCCC3=O)OC3=C2C(=O)CCC3)cc1,-7.1,.,.,.
CCCc1cc(=O)[nH]c(SCC(=O)NC(=O)OCC)n1,25.2,-2.0,5.3,10.7
O=C(NNC(=O)c1ccccc1-n1cccc1)c1ccc(Cl)c(Cl)c1,3.7,13.2,-33.6,8.6
SMILES,E-sel TNF inh,F-actin modifier,HUVEC tox TNFa,VCAM1 TNFa inh
COC(=O)CCc1nc2ccccc2[nH]c1=O,-9.5,-2.7,-29.7,16.8
CCOC(=O)N1CCC(n2c(=S)[nH]c3cc(OC)c(OC)cc3c2=O)CC1,-11.9,-0.7,11.7,-0.8
O=C(COC(=O)c1cc(-c2ccc(F)cc2)nc2ccccc12)NCC1CCCO1 (configuration not stated),-57.6,.,.,.
Cc1ccc2cc(C#N)c(N3CCCC3)nc2c1C,100.0*,0.7,-7.1,12.6
Cc1ccc(CNCC(O)(c2ccccc2)c2ccc(Cl)cc2)cc1 (configuration not stated),67.3*,.,.,.
O=C1CC(N(Cc2ccc3c(c2)OCO3)C(=O)Nc2ccc(F)cc2)C(=O)N1c1ccccc1 (configuration not stated),-20.0,1.4,-17.1,-4.7
CCOC(=O)c1sc(NC(=O)CSc2nc3c(cc2C#N)CCC3)c(C#N)c1C,10.2,18.4,-61.4,86.4*
Cc1cc([N+](=O)[O-])nn1CC(=O)Nc1sc2c(c1C(N)=O)CCCC2,80.1*,.,.,.
Fc1ccc2[nH]c3c(N4CCN(c5ccccc5)CC4)ncnc3c2c1,-13.0,.,.,.
O=C(CCc1ccccc1)NCCC1=CCCCC1,74.9*,.,.,.
COc1ccc(NC(=O)c2oc3ccccc3c2C)c(OC)c1,-1.9,6.2,-14.3,16.2
CN(C)S(=O)(=O)c1ccc(NS(=O)(=O)/C=C/c2ccccc2)cc1,98.7*,-2.1,-46.5,14.0
CC1C/C(=C/c2ccccn2)C(=O)/C(=C/c2ccccn2)C1 (configuration not stated),99.9*,.,.,.
CCc1ccccc1N(C(=O)c1cccs1)C1C=CS(=O)(=O)C1 (configuration not stated),-21.0,.,-33.3,10.1
CN(CC(=O)NCc1ccncc1)S(=O)(=O)c1ccc(F)cc1,15.5,?,100.0*,?
Cc1ccc(Nc2nnc(SCC(=O)Nc3cccnc3Cl)s2)cc1C,3.0,.,.,.
CC(C)NC1CS(=O)(=O)CC1O (configuration not stated),11.6,?,100.0*,?
O=C(COC(=O)c1c[nH]c(=O)[nH]c1=O)NCc1ccccc1,-17.1,7.8,-20.7,17.9
Cc1cc(C(=O)N2CCc3ccccc32)c2ccccc2n1,64.0*,3.2,-13.7,3.3
CCc1ccc(N(C(=O)c2snc(C(N)=O)c2N)C(C(=O)NCCC(C)C)c2c[nH]c3ccccc23)cc1 (configuration not stated),23.2,5.6,-15.4,14.9
CCN(CC)S(=O)(=O)c1cc(NC(=O)COC(=O)c2sc3ccccc3c2Cl)ccc1C,-54.3,.,.,.
Cc1ccn2cc(CCNS(=O)(=O)c3ccc(F)c(C(F)(F)F)c3)nc2c1,88.8*,-3.5,-14.0,-3.5
CCCc1cc(=O)[nH]c(SCC(=O)Nc2nonc2N)n1,-11.0,22.8,-34.3,86.1*
Cn1nc(C(=O)NCC2CCCO2)c2ccccc2c1=O (configuration not stated),6.4,9.2,84.3*,95.0*
COc1ccc(OC)c(C(=O)c2coc3ccc(O)cc23)c1,-11.8,61.4*,-29.7,8.2
SMILES,E-sel TNF inh,F-actin modifier,HUVEC tox TNFa,VCAM1 TNFa inh
CC1CC(=O)Nc2ccccc2S1(=O)=O (configuration not stated),84.4*,.,.,.
O=C(CSc1nnc(CNc2ccc(F)cc2)o1)N1CCCc2ccccc21,63.1*,.,.,.
CCc1cc(OCCOCCN(C)C)ccc1Cl,92.3*,.,.,.
O=C1CC(Sc2nnc(-c3ccccc3O)o2)C(=O)N1c1ccccc1 (configuration not stated),70.4*,.,.,.
CC(=O)N1CCN(Cc2nc3cc(NC(=O)c4ccccc4)ccc3n2C)CC1,4.6,-3.2,-5.8,25.9
O=C(COC(=O)C1(c2ccccc2F)CCCC1)NC1CCS(=O)(=O)C1 (configuration not stated),6.8,2.3,0.7,95.3*
COCCNC(=O)Cn1cc(C(=O)c2ccco2)c2ccccc21,-5.9,.,.,.
CC(C)(C)C1=CC(=O)C(=O)C(C(C)(C)C)=C1,89.0*,.,.,.
